Our source for the Potency and outcome values is PubChem BioAssay (Tox21).

Molecules are shown by their SMILES. Where “and” joins values, the source holds several entries; their conditions need not be identical. Equal entries are not always repeated. Inconclusive results are not listed. Some compounds were tested as several samples or in several runs, with calls that do not always agree. Calls of active or inactive are those of the source. Unless noted, calls follow the shape of the dose curve; as a rule, active = well fitted curve in the direction sought with a large enough effect in the repeat runs; inconclusive = weak or mixed curves; inactive = no such curve, though single readings can be large; an effect the other way counts as inactive or inconclusive.

Assay [1] can be described thus: qHTS assay to identify small molecule agonists of the endoplasmic reticulum stress response signaling pathway - cell viability counter screen (AID 1159517; calls by dose curve; also: nearly all actives have a fitted effect of over 50% in size; also: potency is read from the fitted curve at half-maximal effect). In short, it runs like this: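 HeLa cells carrying an ESRE-driven beta-lactamase reporter receive compound for 5 hr at 37 C. Cell viability is then gauged with CellTiter-Glo by luminescence, 30 min at room temperature.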
In general terms: qHTS replaces the single test concentration by a dilution series.

The nature of assay [2]: qHTS assay to identify small molecule antagonists of the retinoid-related orphan receptor gamma (ROR-gamma) signaling pathway - cell viability counter screen (AID 1159520). Also: nearly all actives have a fitted effect of over 50% in size. Also: potency is read from the fitted curve at half-maximal effect. A digest of the protocol: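 Cytotoxicity was read from cellular ATP (CellTiter-Glo luminescence) after 16 hr at 37 C with 1 uM doxycycline induction. The inducer was added 2 hr after compound transfer to Tet-on ROR gamma CHO cells.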

Assay [3] can be described thus: qHTS assay to identify small molecule agonists of the AP-1 signaling pathway - cell viability counter screen (AID 1159525; calls by dose curve; also: nearly all actives have a fitted effect of over 55% in size; also: potency is read from the fitted curve at half-maximal effect). A digest of the protocol:
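Luminescent ATP readout (Cell Titer Glo, 30 min RT), normalised to DMSO and tetra n-octyl ammonium bromide controls. Cells were ME-180 AP-1-bla in 0.5% dialyzed FBS Opti-MEM, with a 5 h, 37 °C compound exposure.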

The nature of assay [4]: qHTS assay to identify small molecule agonists of the peroxisome proliferator-activated receptor delta (PPARd) signaling pathway - cell viability counter screen (AID 743211). Also: potency is read from the fitted curve at half-maximal effect; nearly all actives have a fitted effect of over 55% in size. In short, it runs like this: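 Viability was measured as CellTiter-Glo luminescence (30 min, room temperature) in the same wells as the beta-lactamase readout. GeneBLAzer PPARd UAS-bla HEK293H cells received compound after 5 h plating and were incubated 17 h at 37 C.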

In assay [5] the target is Peroxisome proliferator-activated receptor delta (Homo sapiens) (UniProt Q03181). The experiment in a line: qHTS assay to identify small molecule agonists of the peroxisome proliferator-activated receptor delta (PPARd) signaling pathway (AID 743212; calls by dose curve). In short, it runs like this:
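HEK293H PPARd-bla cells; 5 h preincubation 37 C/5% CO2; compound (DMSO) 37 C; LiveBLAzer B/G FRET substrate 2 h RT; fluorescence intensity.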

A short description of assay [6]: qHTS assay to identify small molecule antagonists of the peroxisome proliferator-activated receptor delta (PPARd) signaling pathway - cell viability counter screen (AID 743213). Also: potency is read from the fitted curve at half-maximal effect; nearly all actives have a fitted effect of over 50% in size. In short, it runs like this:
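PPARd-bla HEK293H cells were treated with compounds plus agonist L165041 (300 nM final) for 17 h at 37 C. Viability was then read in the same wells by CellTiter-Glo luminescence after 30 min at room temperature.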

The nature of assay [7]: qHTS assay to identify small molecule agonists of the farnesoid-X-receptor (FXR) signaling pathway - cell viability counter screen (AID 743218). Also: nearly all actives have a fitted effect of over 45% in size. Also: potency is read from the fitted curve at half-maximal effect. A digest of the protocol: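 In GeneBLAzer FXR-UAS-bla HEK 293T cells, compounds act for 16 h at 37 C. Cell viability is then scored in the reporter wells by CellTiter-Glo, 30 min at RT, luminescence.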
The target in assay [8] is Bile acid receptor (Homo sapiens) (UniProt Q96RI1). The experiment in a line: qHTS assay to identify small molecule agonists of the farnesoid-X-receptor (FXR) signaling pathway (AID 743220; active = well fitted activation curve with a large enough effect in the signal ratio in the repeat runs, not every such curve was filed as active; the % refers to the signal ratio). A digest of the protocol:
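Beta-lactamase reporter under UAS control in GeneBLAzer FXR HEK 293T cells (5000/well) measured with LiveBLAzer FRET substrate after 2 h at room temperature. Compound exposure lasted 16 h at 37C.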

Assay [9] in a line: qHTS assay to identify small molecule antagonists of the farnesoid-X-receptor (FXR) signaling pathway - cell viability counter screen (AID 743221; active = well fitted cell-killing curve with a large enough effect in the repeat runs, not every such curve was filed as active; also: nearly all actives have a fitted effect of over 50% in size; also: potency is read from the fitted curve at half-maximal effect). In short, it runs like this: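 Cytotoxicity counter screen run in the FXR-bla reporter wells: HEK 293T cells exposed to compound with 50 uM (final) chenodeoxycholic acid for 16 h, 37 C, then viability measured by CellTiter-Glo luminescence after 30 min, room temperature.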

Assay [10] in a line: qHTS assay to identify small molecule agonists of the vitamin D receptor (VDR) signaling pathway - cell viability counter screen (AID 743224). Also: nearly all actives have a fitted effect of over 50% in size. Also: potency is read from the fitted curve at half-maximal effect. In short, it runs like this: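 VDR-bla cell line, quantitative HTS format; 16 h compound incubation (37C, 5% CO2); ATP-based CellTiter-Glo luminescence measured in the reporter assay wells.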
The nature of assay [11]: qHTS assay to identify small molecule antagonists of the vitamin D receptor (VDR) signaling pathway - cell viability counter screen (AID 743225). Also: nearly all actives have a fitted effect of over 50% in size. Also: potency is read from the fitted curve at half-maximal effect. In short, it runs like this:
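Cytotoxicity counter screen read by CellTiter-Glo luminescence (30 min, room temperature) in the same wells as the VDR-bla antagonist readout. HEK 293T VDR-UAS-bla cells had 16 h at 37C with compound and 3 nM (final) 1-alpha,25-dihydroxyvitamin D3, then 2 h with FRET substrate.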

Assay [12] addresses Nuclear receptor ROR-gamma (Homo sapiens) (UniProt P51449). Nature of the assay: qHTS assay to identify small molecule antagonists of the retinoid-related orphan receptor gamma (ROR-gamma) signaling pathway (AID 1159521). A digest of the protocol: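 Antagonist read-out: drop in luminescence (ONE-Glo) from an RORE-LUC reporter in CHO cells with doxycycline-inducible ROR-gamma; 2 hr compound pretreatment, 1 uM doxycycline, 16 hr incubation at 37 C.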

Assay [13] in a line: qHTS assay to identify small molecule agonists of the RXR signaling pathway - cell viability counter screen (AID 1159529). Also: nearly all actives have a fitted effect of over 50% in size. Also: potency is read from the fitted curve at half-maximal effect. In short, it runs like this:
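CellTiter-Glo luminescence gave viability in the wells also read for beta-lactamase. Cells (RXR-alpha-UAS-bla HEK 293T, 2% charcoal-stripped FBS medium) had 5 hr plating, then 16 hr compound exposure at 37 C; tetraoctyl ammonium bromide served as positive control.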

In assay [14] the target is Vitamin D3 receptor (Homo sapiens) (UniProt P11473). Nature of the assay: qHTS assay to identify small molecule agonists of the vitamin D receptor (VDR) signaling pathway (AID 743222; calls by dose curve). In short, it runs like this: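 Agonist activity measured in VDR-bla reporter cells. Exposure 16 h, 37C, 5% CO2; detection by B/G FRET substrate, 2 h RT.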
Chain of Vitamin D3 receptor (Homo sapiens) (P11473 whole entry, looked up): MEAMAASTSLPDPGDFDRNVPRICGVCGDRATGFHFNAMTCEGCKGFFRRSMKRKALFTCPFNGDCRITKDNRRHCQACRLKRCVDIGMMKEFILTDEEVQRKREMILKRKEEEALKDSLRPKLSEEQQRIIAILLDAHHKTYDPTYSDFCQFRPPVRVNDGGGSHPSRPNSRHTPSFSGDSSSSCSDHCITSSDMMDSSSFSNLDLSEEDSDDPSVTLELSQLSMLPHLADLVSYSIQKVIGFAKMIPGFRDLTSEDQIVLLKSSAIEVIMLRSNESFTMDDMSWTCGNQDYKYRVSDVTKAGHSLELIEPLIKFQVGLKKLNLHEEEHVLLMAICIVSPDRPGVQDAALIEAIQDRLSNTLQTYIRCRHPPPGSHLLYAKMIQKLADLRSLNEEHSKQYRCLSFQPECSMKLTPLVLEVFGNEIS
Assay [15] addresses Peroxisome proliferator-activated receptor delta (Homo sapiens) (UniProt Q03181). Nature of the assay: qHTS assay to identify small molecule antagonists of the peroxisome proliferator-activated receptor delta (PPARd) signaling pathway (AID 743215; active = well fitted inhibition curve with a large enough effect in the signal ratio in the repeat runs, not every such curve was filed as active; the % refers to the signal ratio;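 also: cells stimulated with agonist L165041 at 300 nM final during compound exposure; potency is read from the fitted curve at half-maximal effect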). In short, it runs like this:
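Antagonist-mode beta-lactamase reporter screen: HEK293H cells with UAS-bla under PPARd control, stimulated by 300 nM L165041 (final) alongside test compound for 17 h at 37 C, then FRET fluorescence after 2 h substrate incubation.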

Chain of Peroxisome proliferator-activated receptor delta (Homo sapiens) (Q03181 whole entry, looked up): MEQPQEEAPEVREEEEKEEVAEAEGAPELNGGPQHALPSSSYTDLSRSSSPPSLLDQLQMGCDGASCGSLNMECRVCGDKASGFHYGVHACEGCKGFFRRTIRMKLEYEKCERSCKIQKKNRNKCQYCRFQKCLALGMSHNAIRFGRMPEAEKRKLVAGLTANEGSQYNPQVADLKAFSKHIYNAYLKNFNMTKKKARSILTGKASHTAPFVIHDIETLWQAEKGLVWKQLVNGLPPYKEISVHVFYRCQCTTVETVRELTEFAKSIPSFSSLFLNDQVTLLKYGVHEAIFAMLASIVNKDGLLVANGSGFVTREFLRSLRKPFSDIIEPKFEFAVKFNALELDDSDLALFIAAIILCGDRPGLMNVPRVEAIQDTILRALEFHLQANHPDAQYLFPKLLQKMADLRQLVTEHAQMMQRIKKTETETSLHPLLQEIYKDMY
Chain of Bile acid receptor (Homo sapiens) (Q96RI1 whole entry, looked up): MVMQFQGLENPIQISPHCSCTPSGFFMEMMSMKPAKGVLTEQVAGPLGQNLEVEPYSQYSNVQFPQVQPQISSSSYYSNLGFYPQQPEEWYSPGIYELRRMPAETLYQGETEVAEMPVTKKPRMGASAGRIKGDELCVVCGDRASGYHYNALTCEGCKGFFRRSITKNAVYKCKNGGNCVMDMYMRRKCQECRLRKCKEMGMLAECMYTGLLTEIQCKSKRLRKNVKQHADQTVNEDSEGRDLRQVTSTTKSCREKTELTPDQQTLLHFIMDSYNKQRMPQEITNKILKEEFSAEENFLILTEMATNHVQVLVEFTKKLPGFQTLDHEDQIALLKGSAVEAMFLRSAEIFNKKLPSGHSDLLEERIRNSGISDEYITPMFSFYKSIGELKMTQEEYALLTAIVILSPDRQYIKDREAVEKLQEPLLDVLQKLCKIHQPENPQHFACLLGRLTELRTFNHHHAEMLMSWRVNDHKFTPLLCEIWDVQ

`O=C(NO)c1ccccc1`: the Potency result in [1], in assay [2] and in assay [3] was “inactive” in each case.

In the case of `CCN=c1cc2oc3cc(NCC)c(C)cc3c(-c3ccccc3C(=O)OCC)c-2cc1C`, the Potency is 48.8 µM (active) and 27.5 µM (active) in assay [4]; 38.8 µM (active) and 24.5 µM (active) in [6]; 48.8 µM (active) and 38.9 µM (active) in assay [7]; 54.7 µM (active) and 54.9 µM (active) in assay [9]; 27.4 µM (active) and 24.5 µM (active) in assay [10]; 48.8 µM (active) and 24.5 µM (active) in assay [11]. Also, the Potency was 24.5 µM (active) and 38.9 µM (active) in assay [1]; 27.2 µM (active) and 24.3 µM (active) in assay [2]; 3.84 µM (active) and 6.86 µM (active) in [12]; 38.8 µM (active) and 49 µM (active) in assay [13]. In addition, in [5], the molecule was classed as inactive. For the same molecule, the Potency entry in [8] was “inactive”.

Consider `C=C(c1ccc(C(=O)O)cc1)c1cc2c(cc1C)C(C)(C)CCC2(C)C`, for which the Potency in assay [4] is 61.6 µM (active); in assay [6], 21.9 µM (active) and 29.8 µM (active); in assay [7], 24.5 µM (active); in [10] it was 21.9 µM (active) and inactive; in assay [11], 21.3 µM (active); in assay [1] it was 24.5 µM (active) and 19 µM (active). The Potency in [2] is 30.6 µM (active); in assay [12] it was 24.3 µM (active) and 23.7 µM (active); in assay [3], 30.9 µM (active); in assay [13] it was 49 µM (active) and 23.9 µM (active). Also, the Potency result in assay [9] and in assay [14] was “inactive” throughout.

As to `CN(C)CCCN1c2ccccc2CCc2ccccc21`, the Potency in assay [4] is 30.9 µM (active); in assay [6], 24.5 µM (active) and 26.6 µM (active); in assay [7] it was 19.5 µM (active) and inactive. Also, the Potency result in [9], in assay [10], in assay [11], in assay [1], in assay [2] and in [3] was “inactive” in each case. Also, the Potency entry in assay [13] is “inactive”.

For `Cc1cc2c(C(C)C)c(O)c(O)c(C=O)c2c(O)c1-c1c(C)cc2c(C(C)C)c(O)c(O)c(C=O)c2c1O`, the Potency was 9.44 µM (active) in assay [4]; 11.9 µM (active) in assay [6]; 18.8 µM (active) in assay [15]; 10.6 µM (active) in assay [7]; 16.8 µM (active) in [9]; 11.9 µM (active) in [10]. For the same molecule, the Potency in assay [11] is 9.52 µM (active); in [1], 10.7 µM (active); in assay [2], 26.6 µM (active); in assay [13], 21.3 µM (active). For the same molecule, the Potency entry in [3] is “inactive”.
